# Results: PubChem BioAssay AID488890 (Southern Research Specialized Biocontainment Screening …, 2010)
# In all, about 320,000 compounds went through this assay and about 1,300 (0.41%) were called active. Another 3% or so got no clear call; they are omitted. The rule behind the calls is not given here. The list is a sample of the results. Measured potencies and affinities stand elsewhere.
# Assay: growth inhibition of non-replicating M. tuberculosis (AID 488890);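 note: plate controls were DMSO cells for no effect and high antibiotic wells for full effect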
# Conditions: Mycobacterium tuberculosis non-replicating, at 25 µM, stronger effect = higher value
row,Compound,inhibition [%]
1,NC(=O)CCn1ccc2ccccc21,2.82
2,Cc1cc(C)n(C(=O)c2ccc(C)c(S(=O)(=O)N3CCCCC3)c2)n1,-9.14
3,Cc1ccc(C(C)C)cc1OCC(=O)NNC(=O)Nc1ccccc1,-5.51
4,Cc1c(Cl)cccc1NC(=O)CNC(=O)c1ccccc1F,17.3
5,COc1ccc(C(=O)NNC(=O)C(=O)Nc2ccc(C)c(Cl)c2)cc1,73
6,Cc1cc(NC(=O)c2ccccc2C)ccc1NC(=O)c1ccccc1Cl,-10.5
7,Cc1c(Cl)cccc1NC(=O)CCC(=O)NNC(=O)c1ccccc1Cl,3.92
8,Cc1ccc(S(=O)(=O)NCC(=O)NCC(=O)OCc2c(F)cccc2Cl)cc1,-16.7
9,COC(=O)c1c(NC(=O)c2cccc([N+](=O)[O-])c2)sc(C(N)=O)c1C,51.4
10,COc1cc(/C=N/NC(=O)c2ccc(N)cc2)ccc1OC(=O)c1cccc(C)c1,35.7
11,CCN(C(=O)COC(=O)c1cc2ccccc2cc1O)C1CCS(=O)(=O)C1 (stereo not given),9.53
12,CCNC(=O)/N=C1/NC(=O)C(C(C)C)O1 (stereo not given),0.48
13,CC(C)CC(NC(N)=O)C(=O)Nc1ccc(Cl)c(Cl)c1 (stereo not given),13.8
14,CC(C)(C)NC(=O)Cn1cc(C(=O)c2ccccc2F)c2ccccc21,0.38
15,CN=Cc1nc(-c2ccccc2)oc1O,10.9
16,CCCCOc1ccc(-c2nc(/C=N/c3nccs3)c(O)o2)cc1,62.2
17,O=C(O)CN(Cc1ccccc1)S(=O)(=O)c1ccc2c(c1)OCCO2,-8.61
18,CC1CN(C(=O)c2ccc(COc3ccc(C(C)C)cc3)o2)CC(C)O1 (stereo not given),54.3
19,COc1ccc(NC(C)=O)cc1NC(=O)CSc1nnc(-c2ccc(F)cc2)n1N,-6.88
20,O=[N+]([O-])c1ccc(NC(=S)N2CCc3ccccc3C2)cc1,-1.08
21,CC[n+]1c(/C=C(/C)SC)sc2ccccc21,67
22,CC[n+]1c(/C=C(\C)SC)sc2ccccc21,0.12
23,CCn1c(N2CCN(C(=S)NCCc3ccccc3)CC2)nc2ccccc21,63.9
24,Cc1[nH]c2ccc(OC(F)(F)F)cc2c1CCNCc1cccc([N+](=O)[O-])c1,77.6
25,COc1ccc2[nH]c(C)c(CCNCc3cn(C)c4ccccc34)c2c1,60.3

row,Compound,inhibition [%]
1,CC1=C(CCN2CCN(C3CCCC3)C(CCO)C2)C(C)(C)CCC1 (stereo not given),54.5
2,CC1=C(CCN2CCN(C(C)C)C(CCO)C2)C(C)(C)CCC1 (stereo not given),12.7
3,CCOc1ccccc1NC(=S)N1CCC(c2nc3ccccc3o2)CC1,29.4
4,COc1ccc(NC(=O)Cn2nnc(C(=O)NCc3ccco3)c2N)cc1,-3.46
5,CCCC1(CCC)NC(=O)NC1=O,36.8
6,O=C(CCc1ccccc1)NCc1ccncc1,7.15
7,Cc1nc(Nc2ccc(S(N)(=O)=O)cc2)oc1C,71.4
8,CSc1ccc(C(=O)C2CCCN(C(=O)c3ccc4c(c3)OCO4)C2)cc1 (stereo not given),71.2
9,CSc1ccc(C(=O)C2CCCN(C(=O)c3nonc3C)C2)cc1 (stereo not given),62.8
10,C=CCN(CC=C)C(=O)C1CC(=O)N(c2ccc(Br)cc2)C1 (stereo not given),0.89
11,O=c1cc(NS(=O)(=O)c2ccccc2)nc(SCc2c(Cl)cccc2Cl)[nH]1,-0.92
12,O=C(NNc1cccc(Cl)n1)Nc1ccc(F)cc1,9.17
13,CCCCC(=O)N(CCOC)c1nnc(-c2ccc(OC)cc2)s1,11.8
14,CCC(=O)N1c2ccc(S(=O)(=O)N3CCN(CC)CC3)cc2CC1C (stereo not given),-2.95
15,Cc1nc2c(=O)oc3ccccc3c2n1-c1ccccc1,66.8
16,Cn1c(C(F)(F)F)nc2c(=O)oc3ccccc3c21,71.2
17,Cc1cc(Cl)c2oc(C(=O)N3CCN(c4cccc(C)n4)CC3)c(C)c2c1,22.3
18,CCOC(=O)N1CCC(=NNC(=O)c2cc3ccccc3cc2O)CC1,31.9
19,O=C(NN=C1CCCC1)c1ccccc1O,8.13
20,N=c1n(Cc2ccccc2)c2ccccc2n1CC(O)c1ccco1 (stereo not given),2.91
21,Cc1ccc(Cn2c(=N)n(CC(O)c3ccco3)c3ccccc32)cc1 (stereo not given),18.9
22,CC1CCC/C(=C\Nc2ccc(O)cc2)C1=O (stereo not given),13.7
23,CC1CCC/C(=C\Nc2ccc(C(=O)O)cc2)C1=O (stereo not given),-12.5
24,O=C1c2cccc(OCC(=O)N3CCCc4ccccc43)c2CCN1Cc1cccnc1,15.4
25,O=C(NC1CCCCC1)c1cc(-c2cccs2)on1,43.1

row,Compound,inhibition [%]
1,O=C(NC1CCCC1)c1cc(-c2ccccc2O)on1,4.68
2,CN(Cc1cccs1)C(=O)COC(=O)CNC(N)=O,2.55
3,CCc1ccc(C(=O)c2cncc(Br)c2)cc1,70
4,O=C(c1ccccc1)c1cncc(Br)c1,19
5,Cc1ccc(C)n1-c1ccc(N2CCOCC2)c([N+](=O)[O-])c1,-3.61
6,Cc1nn(C)c(C)c1NC(=S)Nc1ccc(S(=O)(=O)Nc2ncccn2)cc1,-12.7
7,CCC/C=C(\CCC)C(NC(=O)CCc1ccccc1)c1ccc(C(F)(F)F)cc1 (stereo not given),-8.64
8,Cc1ccc(O)c(C)c1,-0.5
9,Cc1cc(C(c2ccc(O)cc2)c2cc(C)c(O)cc2C)c(C)cc1O,19.6
10,CN(C)CCCn1c(-c2ccccc2)nc(=S)c2c1CCCC2,3.62
11,CN(C)CCN1C(=O)C2C(C(=O)Nc3cc(Cl)cc(Cl)c3)C3C=CC2(O3)C1C(=O)NC1CCCCC1 (stereo not given),5.38
12,COc1ccc(OCCCC(=O)OCC(=O)Nc2nnc(-c3ccccc3)o2)cc1,24.6
13,CC(C)c1ccc(OCC(=O)NCCO)cc1,-10.9
14,Cc1cccc(N2CCN(Cc3ccc(Br)o3)CC2)c1C,51.8
15,Cc1cccc(N2CCN(Cc3ccoc3)CC2)c1C,11.8
16,Cc1ccc(CN2CCN(c3ccccc3Cl)CC2)o1,-0.79
17,Clc1ccccc1N1CCN(Cc2ccc(Br)o2)CC1,19.6
18,Cc1ccccc1N1CCN(Cc2cc3c(cc2[N+](=O)[O-])OCO3)CC1,45.5
19,Cc1ccccc1N1CCN(Cc2ccc(Br)o2)CC1,35.5
20,CCOc1ccc(N=C2SCC(=O)N2CC)cc1,25.3
21,O=C(Nc1cccc([N+](=O)[O-])c1)NC1CCS(=O)(=O)C1 (stereo not given),-1.42
22,CSc1ccccc1NC(=O)CN(C)CC(=O)Nc1c(F)cccc1F,6.62
23,O=C1c2cccc3cccc(c23)C(=O)N1CCCc1n[nH]c(=S)n1-c1ccccc1,-14.7
24,C=CCN(C)NC(=O)Nc1ccccc1,6.98
25,Cc1c(NC(=O)CCCCCN2C(=O)c3ccccc3C2=O)c(=O)n(-c2ccccc2)n1C,-3.66
